PubChem BioAssay (NCATS)
Results filed as inconclusive are left out. Calls of active or inactive are those of the source. Unless noted, calls come from the whole dose curve; as a rule, active = well fitted curve in either direction with a large enough effect (not every such curve was filed as active); inconclusive = small, poorly fitted or top-dose-only effect, or another doubt; inactive = flat fitted curve, though single readings scatter.

What was measured:
[1] = NFAT Signaling Pathway (AID 444); conditions: Jurkat NFAT-bla M1, carbachol, beta-lactamase ratio, 5 h; at 17.2 µM (top of the series) unless noted;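 note: carbachol stimulus at about its EC50 of 1 µM final; % is set by controls: 0 for no effect and ±100 for the full control effect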
In short: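 Read-out: CCF4 FRET ratio (460 nm/530 nm) after 1 h RT dye loading, used for %activity and AC50 from titration series. Cells: Jurkat NFAT-β-lactamase/M1 line, treated with compound plus 1 uM carbachol for 5 h, 37 °C.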

[2] = Stat Signaling Pathway (AID 446);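 note: ME-180 cervical cancer cells given 40 pM IL-6 alongside compound; SIE-controlled beta-lactamase reporter measured as 460/530 nm FRET emission ratio; % is set by controls: 0 for no effect and ±100 for the full control effect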
In short: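 Compound effects on IL-6-induced STAT reporter activity were measured in ME-180 cells. After overnight culture, cells were co-treated with 40 pM IL-6 for 5 hrs before beta-lactamase substrate loading at room temperature.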

[3] = molecular target: Glucocorticoid receptor (Homo sapiens) (UniProt P04150); test: GR-GFP Redistribution (AID 450;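 active = compounds whose dose series gives a full or clear partial fitted curve of increased nuclear translocation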; note: potency is the fitted concentration of half-maximal effect); conditions: U2OS GR-GFP nuclear translocation, laser cytometry, 2 h
Glucocorticoid receptor (Homo sapiens), sequence (P04150 whole entry, looked up): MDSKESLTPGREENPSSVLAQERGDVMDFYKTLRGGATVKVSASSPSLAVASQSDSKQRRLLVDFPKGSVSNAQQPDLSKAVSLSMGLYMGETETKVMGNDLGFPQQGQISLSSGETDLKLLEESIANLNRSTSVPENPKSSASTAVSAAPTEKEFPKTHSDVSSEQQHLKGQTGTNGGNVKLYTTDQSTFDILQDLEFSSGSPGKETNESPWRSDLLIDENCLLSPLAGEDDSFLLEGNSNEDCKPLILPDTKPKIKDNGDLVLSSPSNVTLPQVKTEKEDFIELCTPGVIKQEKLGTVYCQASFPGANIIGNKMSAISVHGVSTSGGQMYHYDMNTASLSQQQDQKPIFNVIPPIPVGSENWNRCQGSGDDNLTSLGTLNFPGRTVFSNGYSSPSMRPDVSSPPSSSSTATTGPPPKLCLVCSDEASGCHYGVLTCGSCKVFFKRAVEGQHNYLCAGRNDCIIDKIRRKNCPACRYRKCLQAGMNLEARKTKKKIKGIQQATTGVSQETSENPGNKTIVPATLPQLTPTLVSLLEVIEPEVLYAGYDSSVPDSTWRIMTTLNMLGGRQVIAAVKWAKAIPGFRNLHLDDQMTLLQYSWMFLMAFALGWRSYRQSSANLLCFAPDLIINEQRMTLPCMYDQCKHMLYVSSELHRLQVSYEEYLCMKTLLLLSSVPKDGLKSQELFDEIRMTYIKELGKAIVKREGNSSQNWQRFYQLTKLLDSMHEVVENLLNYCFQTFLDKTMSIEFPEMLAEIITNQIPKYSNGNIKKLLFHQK

CC(C)[C@@]1(NC(=O)[C@@H]2C=C3c4cccc5[nH]cc(c45)C[C@H]3N(C)C2)O[C@@]2(O)[C@@H]3CCCN3C(=O)[C@H](Cc3ccccc3)N2C1=O
inactive: activity change, negative = inhibition [1] -19% | outcome [2] | Potency [3] > 20.6 µM
